The nature of assay [1]: P. berghei load reduction in hepatocytes – cell-based, HepG2, luciferase luminescence, HepG2 viability, primary screen (AID 624349; in the data active = parasite load remaining mostly below about 12%, no sharp cut-off; inactive = mostly above about 10%;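 also: 100% = mean of DMSO negative control wells on the same plate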). Particulars: P. berghei liver stage in HepG2, luciferase luminescence, concentration not given here; parasite load remaining: stronger effect = lower value; viability: measured here: HepG2 viability without parasites.
The nature of assay [2]: signal quenchers or enhancers, Cy5 substrate/SSB – biochemical, NIH Clinical Collection, E. coli SSB, artefact control for HCV NS3 helicase inhibitor project (AID 743268; call rule not given here). The note with it: Cy5-oligo bound E. coli SSB, fluorescence interference.
Assay [3] has as its system Hepatitis C virus NS3 helicase. The assay is described as follows: blockers of NS3h binding to DNA – biochemical, fluorescence polarization, NIH Clinical Collection, primary screen (AID 743270; call rule not given here). Particulars: NS3 helicase binding to Cy5-dT15 DNA, stronger effect = higher value, concentration not given here. (In general: In fluorescence polarisation assays a small probe gives low polarisation when free and higher when bound to something large.)

Assay [4] concerns the target Single-stranded DNA-binding protein (Escherichia coli (strain K12)) (UniProt P0AGE0). The assay is described as follows: SSB-ssDNA binding inhibitors – biochemical, fluorescence polarization, NIH Clinical Collection, counter-screen for HCV NS3 helicase inhibitor project (AID 743271; in the data active = inhibition above about 28%). Particulars: E. coli SSB-DNA binding, stronger effect = higher value, concentration not given here.

The nature of assay [5]: compounds distorting NS3 helicase fluorescence signal – biochemical, NIH Clinical Collection, artefact control for HCV NS3 helicase inhibitor project (AID 743272; call rule not given here;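 also: HCV NS3 helicase with a Cy5 labelled single stranded DNA probe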). The note with it: fluorescence interference counterscreen, HCV NS3 helicase assay; stronger effect = lower value. In general terms: Counterscreens check selectivity or assay interference.
Assay [6] is described as follows: modulation of C. elegans fzo-1 (AID 1259413; call rule not given here;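 also: fzo-1 mutant C. elegans worms in liquid wells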). The note with it: C. elegans fzo-1 modulator screen, mean read-out; stronger effect = higher value.
The nature of assay [7]: viability loss with induced miR-34 in A549 – imaging, A549 dox-inducible miR-34, nuclei and caspase counts, primary screen (AID 1347080;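 active = compounds whose cell count with miR-34 switched on is under 0.7 times the count with it off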). The note with it: A549 miR-34 inducible, Hoechst nuclei count, 48 h.
The subject of the next assay is F380Y. The assay is described as follows: BK channel mutant inhibitors and activators – cell-based, U2OS BacMam, thallium flux, beta subunits, selectivity assay, profiling panel (AID 1259406).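 Also: initial slope of Thallos dye fluorescence rise after thallium is added; log ratio against the mean of 0.3% DMSO vehicle wells on the same plate.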 The note with it: U2OS BacMam BK variants, at 30 µM.
Another assay deals with F380Y/beta1. The assay is described as above. The note with it: U2OS BacMam BK variants, at 30 µM.
The subject of a further assay is F380Y/beta2Delta. The assay is described as above. Particulars: U2OS BacMam BK variants, at 30 µM.
The next assay has as its system F380Y/beta4. The description is as above. Particulars: U2OS BacMam BK variants, at 30 µM.
Assay [8] addresses Calcium-activated potassium channel subunit alpha-1 (Homo sapiens) + Leucine-rich repeat-containing protein 26 (Homo sapiens) (UniProt Q12791+Q2I0M4). The assay is described as above. Particulars: U2OS BacMam BK variants, F380Y/Slo1WT/gamma1, at 30 µM.
Another assay concerns R275C. The description is as above. The note with it: U2OS BacMam BK variants, at 30 µM.
For the next assay, the system named is R275C/beta1. Described as above. The note with it: U2OS BacMam BK variants, at 30 µM.
Another assay relates to R275C/beta2Delta. The description is as above. The note with it: U2OS BacMam BK variants, at 30 µM.
In a further assay the test system is R275C/beta4. Described as above. Particulars: U2OS BacMam BK variants, at 30 µM.
The subject of the next assay is R275C/Slo1WT/beta2. The assay is described as above. The note with it: U2OS BacMam BK variants, at 30 µM.
Assay [9] in a line: MELAS cybrid and Rieske KO viability enhancers – cell-based, MELAS cybrids, Rieske KO mouse fibroblasts, CellTiter-Glo, primary screen (AID 1508586;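 active = mean z-score across replicates of 1.96 or higher in either the MELAS or the Rieske mutant cell line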;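 also: z relative to plate mean and SD of compound and empty wells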). Particulars: low glucose.
The mark [10] stands for this setting: stronger effect = lower value, cell number ratio, induced over uninduced.
Setting [11] is: measured here: relative caspase fold change +Dox/-Dox.
The mark [12] stands for this setting: measured here: total cells with miR-34 induction, stronger effect = lower value.
[13] abbreviates: measured here: total cells without miR-34 induction.
Setting [14] is: MELAS cybrid survival, CellTiter-Glo 48 h, stronger effect = higher value.
The mark [15] stands for this setting: Rieske KO mouse fibroblast survival, CellTiter-Glo 72 h.

The results in this text go back to PubChem BioAssay.

Molecules are shown by their SMILES. Several values for one entry are separate records, joined by “and”; a condition that tells them apart may be missing. Equal entries are not always repeated. Activity calls are given as the source filed them.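 The calls were made as follows, unless noted: active = thallium flux through the channel raised or lowered by more than 3 SD from vehicle-only wells, actives on both sides; inactive = the rest.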

Calcium-activated potassium channel subunit alpha-1 (Homo sapiens) + Leucine-rich repeat-containing protein 26 (Homo sapiens), sequence (Q2I0M4 whole entry, looked up, one chain of several): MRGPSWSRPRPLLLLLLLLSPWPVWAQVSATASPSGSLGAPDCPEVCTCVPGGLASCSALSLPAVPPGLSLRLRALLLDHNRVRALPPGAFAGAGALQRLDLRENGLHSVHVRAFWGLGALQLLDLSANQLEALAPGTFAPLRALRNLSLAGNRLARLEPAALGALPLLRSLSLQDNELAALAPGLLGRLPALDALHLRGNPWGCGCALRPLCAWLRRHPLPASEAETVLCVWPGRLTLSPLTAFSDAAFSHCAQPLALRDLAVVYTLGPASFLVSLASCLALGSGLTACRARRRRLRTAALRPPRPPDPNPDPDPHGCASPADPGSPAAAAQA

With `CC1(C)SC2C(NC(=O)Cc3ccccc3)C(=O)N2C1C(=O)O` (stereo not drawn), the parasite load remaining in assay [1] is 67.7% (inactive). In addition, in [1], the viability worked out at 89.4%. Moreover, the fluorescence ratio in assay [2] was 1.02 (inactive); in assay [5], 1 (inactive). Also, the inhibition was -1.36% (inactive) in [3] and 1.05% (inactive) in assay [4]. Moreover, the mean signal in assay [6] is 247 (inactive). In addition, the fold change in assay [7] (setting [10]) was 0.988 (inactive); in [7] (setting [11]), 2.34. In addition, the results for the cell count in assay [7] (setting [12]) and in assay [7] (setting [13]) were 10600 and 10700, respectively. Also, the log fold change Tl+ flux in the assay on F380Y was -0.0498 (inactive); in the assay with F380Y/beta1, -0.0346 (inactive); with F380Y/beta2Delta, -0.00781 (inactive); in the assay on F380Y/beta4, 0.000902 (inactive); in [8], 0.0267 (inactive); with R275C it was 0.0404 (inactive). Also, the log fold change Tl+ flux in the assay with R275C/beta1 is -0.00964 (inactive); in the assay on R275C/beta2Delta, 0.00389 (inactive); with R275C/beta4 it was -0.0356 (inactive); with R275C/Slo1WT/beta2, -0.096 (inactive).

Consider `CC(COc1ccccc1Cc1ccccc1)N1CCCCC1` (stereo not drawn), for which the parasite load remaining in [1] was 25.1% (inactive). Moreover, the viability in [1] was 82.3%. Also, the fluorescence ratio was 1.04 (inactive) in [2] and 1.01 (inactive) in assay [5]. For the same compound, the inhibition in assay [3] is -2.77% (inactive); in [4], 3.75% (inactive). Besides, the mean signal in assay [6] was 222 (inactive). In addition, the fold change in assay [7] (setting [10]) is 0.815 (inactive); in assay [7] (setting [11]), 2.34. In addition, the cell count was determined as 6390 in [7] (setting [12]) and 7840 in assay [7] (setting [13]). Moreover, the log fold change Tl+ flux in the assay on F380Y was 0.0907 (inactive); with F380Y/beta1, 0.236 (active); with F380Y/beta2Delta, -0.0416 (inactive); in the assay on F380Y/beta4, 0.194 (active); in [8] it was -0.0112 (inactive); in the assay with R275C it was -0.246 (active). Also, the log fold change Tl+ flux in the assay with R275C/beta1 is 0.252 (active); with R275C/beta2Delta, 0.0368 (inactive); with R275C/beta4, -0.00829 (inactive); with R275C/Slo1WT/beta2 it was -0.0412 (inactive).

As for `CC(C)OC(=O)CCC/C=C\C[C@@H]1[C@@H](CC[C@@H](O)CCc2ccccc2)[C@H](O)C[C@@H]1O`, in assay [1], the parasite load remaining was 89.4% (inactive) and 43.5% (inactive). In addition, the viability in [1] is 60.9% and 104%. Further, the fluorescence ratio in [2] is 0.97 (inactive); in assay [5], 0.95 (inactive). The inhibition in [3] was 0.4% (inactive); in [4], -5.49% (inactive). Also, the mean signal in [6] is 205 (inactive). Besides, the fold change in assay [7] (setting [10]) is 0.899 (inactive); in assay [7] (setting [11]), 1.07. The figures for the cell count in assay [7] (setting [12]) and in assay [7] (setting [13]) were 10000 and 11100, respectively. The z-score is 0.73 (inactive) and -0.464 (inactive) in assay [9] (setting [14]); 1.53 and -0.0343 in assay [9] (setting [15]). Besides, the log fold change Tl+ flux in the assay with F380Y is 0.503 (active); in the assay on F380Y/beta1, 0.284 (active); in the assay on F380Y/beta2Delta it was -0.0484 (inactive); with F380Y/beta4, 0.158 (active); in assay [8], 0.228 (active); with R275C it was -0.0794 (inactive). Besides, the log fold change Tl+ flux in the assay on R275C/beta1 was 0.476 (active); in the assay with R275C/beta2Delta it was 0.262 (active); in the assay with R275C/beta4, 0.467 (active); in the assay on R275C/Slo1WT/beta2, 0.084 (active).

In the case of `C=CCc1ccc(O)c(-c2ccc(O)c(CC=C)c2)c1`, the parasite load remaining in [1] is 18.8% (inactive). Besides, the viability in assay [1] turned out to be 70.3%. In addition, the fluorescence ratio in [2] and in [5] was 0.94 (inactive) in each case. Moreover, the inhibition in assay [3] is 5.94% (inactive); in assay [4] it was 5.29% (inactive). For the same compound, in [6], the mean signal is 216 (inactive). The fold change in assay [7] (setting [10]) was 0.989 (inactive) and 0.916 (inactive); in assay [7] (setting [11]) it was 1.37 and 0.714. Further, the cell count in assay [7] (setting [12]) was 8192 and 9270; in assay [7] (setting [13]), 8280 and 10100. Moreover, the values for the z-score in assay [9] (setting [14]) and in assay [9] (setting [15]) were -0.24 (inactive) and 0.74, respectively. Further, the log fold change Tl+ flux in the assay on F380Y is 0.306 (active); with F380Y/beta1 it was 0.643 (active); with F380Y/beta2Delta it was 0.34 (active); with F380Y/beta4, 0.501 (active); in [8], 0.418 (active); in the assay on R275C it was 0.0538 (inactive). For the same compound, the log fold change Tl+ flux is 0.387 (active) in the assay with R275C/beta1, 0.524 (active) in the assay with R275C/beta2Delta, 0.697 (active) in the assay on R275C/beta4 and 0.149 (active) in the assay with R275C/Slo1WT/beta2.

A word on the viability: it is a read-out of living cells in per cent, often relative to untreated cells. As a reminder, the inhibition is the relative decrease from the control value, in per cent.
